Of roughly 7,900 targets only a part is listed; those with a hit were picked by preference. About 0.6% of all pairs of compound and target were hits. A number with no mark means an inactive call.
Columns and labels:
Assay in all cases: log2 fold change, soluble protein after heating vs DMSO (PISA); higher = thermal stabilisation; K562 cells, 10 uM, 30 min; active = over 0.2 and 3.5 SD of the protein, either way, in both replicates (recomputed)
[1] = compound: NC(=O)Nc1cc(-c2cccc(F)c2)sc1C(=O)N[C@H]1CCCNC1
In short: (§1)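 For each measurement, 10 μM compound was applied for 30 min to K562 cells at 2×10^6 cells/mL. Aliquots were heated for 3 min across 48°C-58°C, pooled, and extracted in PBS with 0.5% NP-40 at 4°C; the supernatant after 21,000xg for 90 min was soluble protein. This was quantified by TMTpro 16plex LC-MS/MS with channel sums equalised, and thermal stability was reported relative to control samples from duplicates, on a log2 fold-change scale.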

[2] = compound: NC(=O)c1cnc(N[C@@H]2CCCC[C@@H]2N)nc1Nc1cccc(-n2nccn2)c1
In short: as §1

[3] = compound: NC1(c2ccc(-c3nc4ccn5c(=O)[nH]nc5c4cc3-c3ccccc3)cc2)CCC1
In short: as §1

[4] = compound: NCC(=O)Nc1ccc(-n2nc(C(F)(F)F)cc2-c2ccc3c(ccc4ccccc43)c2)cc1
In short: as §1

entinostat = compound: Nc1ccccc1NC(=O)c1ccc(CNC(=O)OCc2cccnc2)cc1 [entinostat]
In short: as §1

vorinostat = compound: O=C(CCCCCCC(=O)Nc1ccccc1)NO [vorinostat]
In short: as §1

citarinostat = compound: O=C(CCCCCCNC(=O)c1cnc(N(c2ccccc2)c2ccccc2Cl)nc1)NO [citarinostat]
In short: as §1

silmitasertib = compound: O=C(O)c1ccc2c(c1)nc(Nc1cccc(Cl)c1)c1ccncc12 [silmitasertib]
In short: as §1

[5] = compound: O=C1NC(=O)C(c2cnc3ccccn23)=C1c1cn2c3c(cc(F)cc13)CN(C(=O)N1CCCCC1)CC2
In short: as §1

[6] = compound: c1cc(OCCN2CCCCC2)cc(-c2n[nH]c3ccc(-c4nnc[nH]4)cc23)c1
In short: as §1

Chain of UniProt Q15417 (Q15417 whole entry, looked up): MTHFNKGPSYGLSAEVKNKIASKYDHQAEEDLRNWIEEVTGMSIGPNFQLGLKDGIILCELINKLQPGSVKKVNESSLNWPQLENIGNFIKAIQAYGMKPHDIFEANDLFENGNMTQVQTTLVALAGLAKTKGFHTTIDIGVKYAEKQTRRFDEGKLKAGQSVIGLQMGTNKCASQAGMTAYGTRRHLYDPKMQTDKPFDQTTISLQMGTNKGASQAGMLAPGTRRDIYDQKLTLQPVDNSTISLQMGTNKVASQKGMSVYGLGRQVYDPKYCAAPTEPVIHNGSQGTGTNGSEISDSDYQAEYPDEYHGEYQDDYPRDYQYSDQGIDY
Chain of UniProt Q9Y646 (Q9Y646 whole entry, looked up): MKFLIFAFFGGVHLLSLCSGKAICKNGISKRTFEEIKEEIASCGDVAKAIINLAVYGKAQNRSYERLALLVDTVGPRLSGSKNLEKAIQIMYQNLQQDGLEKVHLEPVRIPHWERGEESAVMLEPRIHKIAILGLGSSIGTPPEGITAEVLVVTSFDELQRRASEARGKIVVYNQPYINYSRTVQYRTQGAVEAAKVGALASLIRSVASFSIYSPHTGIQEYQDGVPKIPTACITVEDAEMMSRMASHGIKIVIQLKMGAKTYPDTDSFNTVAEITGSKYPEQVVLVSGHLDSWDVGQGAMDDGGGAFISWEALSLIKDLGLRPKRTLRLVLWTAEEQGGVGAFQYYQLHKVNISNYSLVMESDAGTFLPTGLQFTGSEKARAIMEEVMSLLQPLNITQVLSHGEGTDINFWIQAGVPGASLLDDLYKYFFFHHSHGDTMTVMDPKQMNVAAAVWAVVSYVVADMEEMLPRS
Chain of UniProt Q00537 (Q00537 whole entry, looked up): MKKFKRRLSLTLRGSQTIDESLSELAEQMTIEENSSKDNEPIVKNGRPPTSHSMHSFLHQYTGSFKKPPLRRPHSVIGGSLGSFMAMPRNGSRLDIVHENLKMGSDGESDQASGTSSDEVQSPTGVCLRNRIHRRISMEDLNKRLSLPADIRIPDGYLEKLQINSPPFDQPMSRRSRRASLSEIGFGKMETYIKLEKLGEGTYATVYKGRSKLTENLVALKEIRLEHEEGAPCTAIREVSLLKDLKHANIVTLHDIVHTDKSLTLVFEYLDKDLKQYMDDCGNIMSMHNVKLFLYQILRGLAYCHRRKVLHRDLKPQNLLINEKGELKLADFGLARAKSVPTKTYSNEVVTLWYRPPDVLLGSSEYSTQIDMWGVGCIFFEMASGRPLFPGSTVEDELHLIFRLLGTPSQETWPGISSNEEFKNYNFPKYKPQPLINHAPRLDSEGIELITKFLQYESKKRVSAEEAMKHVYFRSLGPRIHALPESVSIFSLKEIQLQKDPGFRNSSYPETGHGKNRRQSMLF
Chain of UniProt P24311 (P24311 whole entry, looked up): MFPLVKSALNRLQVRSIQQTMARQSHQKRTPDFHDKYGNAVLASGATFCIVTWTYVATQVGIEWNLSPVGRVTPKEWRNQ
Chain of UniProt Q5T5Y3 (Q5T5Y3 whole entry, looked up): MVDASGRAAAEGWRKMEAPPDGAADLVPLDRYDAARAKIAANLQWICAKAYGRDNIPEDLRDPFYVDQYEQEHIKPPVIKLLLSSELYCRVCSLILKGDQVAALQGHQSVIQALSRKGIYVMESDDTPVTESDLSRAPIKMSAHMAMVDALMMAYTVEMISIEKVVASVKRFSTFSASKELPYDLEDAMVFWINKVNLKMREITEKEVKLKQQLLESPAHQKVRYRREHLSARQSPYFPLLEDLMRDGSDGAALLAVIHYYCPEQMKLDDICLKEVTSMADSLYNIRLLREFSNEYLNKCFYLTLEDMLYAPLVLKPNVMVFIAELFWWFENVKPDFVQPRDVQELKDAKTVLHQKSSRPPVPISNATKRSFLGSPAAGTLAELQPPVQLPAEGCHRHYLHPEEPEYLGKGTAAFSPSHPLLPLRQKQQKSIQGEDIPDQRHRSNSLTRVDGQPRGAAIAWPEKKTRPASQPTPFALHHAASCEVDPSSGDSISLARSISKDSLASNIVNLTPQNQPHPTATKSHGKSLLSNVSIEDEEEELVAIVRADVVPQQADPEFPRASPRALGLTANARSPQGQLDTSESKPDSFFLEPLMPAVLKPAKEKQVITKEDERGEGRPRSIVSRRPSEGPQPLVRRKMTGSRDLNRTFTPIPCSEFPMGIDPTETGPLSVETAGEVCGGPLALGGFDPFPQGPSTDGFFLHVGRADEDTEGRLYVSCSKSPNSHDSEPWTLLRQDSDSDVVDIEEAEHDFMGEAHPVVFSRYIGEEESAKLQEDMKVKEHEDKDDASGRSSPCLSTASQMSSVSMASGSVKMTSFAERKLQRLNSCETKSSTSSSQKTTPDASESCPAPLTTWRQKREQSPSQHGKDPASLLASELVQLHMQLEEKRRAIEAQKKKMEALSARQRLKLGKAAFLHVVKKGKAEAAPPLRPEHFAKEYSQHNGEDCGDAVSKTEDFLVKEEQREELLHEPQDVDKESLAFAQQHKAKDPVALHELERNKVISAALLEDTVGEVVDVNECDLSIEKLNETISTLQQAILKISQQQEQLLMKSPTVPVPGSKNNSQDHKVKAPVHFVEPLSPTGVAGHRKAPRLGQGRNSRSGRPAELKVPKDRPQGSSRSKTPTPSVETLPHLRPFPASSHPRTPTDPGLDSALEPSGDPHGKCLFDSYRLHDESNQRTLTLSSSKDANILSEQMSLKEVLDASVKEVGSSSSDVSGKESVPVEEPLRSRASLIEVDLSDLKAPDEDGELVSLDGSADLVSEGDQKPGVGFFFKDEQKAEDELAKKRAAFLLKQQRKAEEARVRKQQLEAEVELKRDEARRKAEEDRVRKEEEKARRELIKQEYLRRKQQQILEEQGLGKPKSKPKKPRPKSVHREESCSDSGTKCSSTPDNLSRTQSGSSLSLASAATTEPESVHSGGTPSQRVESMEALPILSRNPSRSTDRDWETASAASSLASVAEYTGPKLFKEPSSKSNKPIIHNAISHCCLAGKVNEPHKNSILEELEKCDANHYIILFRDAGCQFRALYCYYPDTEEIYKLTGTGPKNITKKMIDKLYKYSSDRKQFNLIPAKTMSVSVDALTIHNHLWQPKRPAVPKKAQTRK
Chain of UniProt Q96MX0 (Q96MX0 whole entry, looked up): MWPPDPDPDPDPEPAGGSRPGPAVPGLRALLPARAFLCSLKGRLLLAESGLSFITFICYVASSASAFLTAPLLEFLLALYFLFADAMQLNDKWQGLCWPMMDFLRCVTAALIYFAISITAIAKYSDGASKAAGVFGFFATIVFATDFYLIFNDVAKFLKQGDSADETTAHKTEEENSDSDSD
Chain of UniProt Q00534 (Q00534 whole entry, looked up): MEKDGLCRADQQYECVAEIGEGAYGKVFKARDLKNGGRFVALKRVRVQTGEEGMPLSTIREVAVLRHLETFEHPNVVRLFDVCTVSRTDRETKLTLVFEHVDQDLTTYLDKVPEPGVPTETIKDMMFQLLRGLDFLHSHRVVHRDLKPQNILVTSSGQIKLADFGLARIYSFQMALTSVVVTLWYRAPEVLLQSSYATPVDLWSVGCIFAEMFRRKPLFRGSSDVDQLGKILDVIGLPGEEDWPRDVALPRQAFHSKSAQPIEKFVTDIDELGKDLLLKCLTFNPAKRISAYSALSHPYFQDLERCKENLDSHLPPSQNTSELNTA
Chain of UniProt O75122 (O75122 whole entry, looked up): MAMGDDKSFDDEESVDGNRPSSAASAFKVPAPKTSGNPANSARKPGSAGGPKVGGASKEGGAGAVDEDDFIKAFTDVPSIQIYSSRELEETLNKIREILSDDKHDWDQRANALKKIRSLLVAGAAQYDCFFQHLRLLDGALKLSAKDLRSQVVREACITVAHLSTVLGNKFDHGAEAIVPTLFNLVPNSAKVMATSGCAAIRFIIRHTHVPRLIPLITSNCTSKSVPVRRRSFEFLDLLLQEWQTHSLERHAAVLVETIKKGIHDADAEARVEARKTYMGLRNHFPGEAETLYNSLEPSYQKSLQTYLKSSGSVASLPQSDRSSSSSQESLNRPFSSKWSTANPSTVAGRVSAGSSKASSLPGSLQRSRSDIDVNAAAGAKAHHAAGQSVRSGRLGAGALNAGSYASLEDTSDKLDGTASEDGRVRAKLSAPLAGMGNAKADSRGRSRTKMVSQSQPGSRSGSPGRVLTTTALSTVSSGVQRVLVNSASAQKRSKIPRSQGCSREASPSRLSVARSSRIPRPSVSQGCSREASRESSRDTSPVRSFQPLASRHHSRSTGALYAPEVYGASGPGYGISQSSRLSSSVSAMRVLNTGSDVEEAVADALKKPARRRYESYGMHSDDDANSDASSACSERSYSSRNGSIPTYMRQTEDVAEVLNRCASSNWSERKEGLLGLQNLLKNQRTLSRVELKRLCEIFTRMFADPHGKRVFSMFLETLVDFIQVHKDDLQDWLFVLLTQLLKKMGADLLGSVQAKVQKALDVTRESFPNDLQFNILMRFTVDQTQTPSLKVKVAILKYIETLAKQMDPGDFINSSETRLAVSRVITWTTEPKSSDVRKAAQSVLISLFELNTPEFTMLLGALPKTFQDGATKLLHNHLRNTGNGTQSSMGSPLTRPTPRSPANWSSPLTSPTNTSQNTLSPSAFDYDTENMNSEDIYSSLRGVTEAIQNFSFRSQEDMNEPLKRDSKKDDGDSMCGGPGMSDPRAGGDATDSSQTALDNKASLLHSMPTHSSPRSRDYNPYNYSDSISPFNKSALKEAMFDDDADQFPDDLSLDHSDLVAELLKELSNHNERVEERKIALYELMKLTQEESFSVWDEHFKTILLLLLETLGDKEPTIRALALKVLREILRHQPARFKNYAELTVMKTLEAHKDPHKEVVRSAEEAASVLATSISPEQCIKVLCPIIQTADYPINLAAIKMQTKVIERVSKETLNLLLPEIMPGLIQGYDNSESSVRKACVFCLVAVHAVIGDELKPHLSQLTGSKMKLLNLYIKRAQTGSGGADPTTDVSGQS

| Target | log2 fold change [1] | log2 fold change [2] | log2 fold change [3] | log2 fold change [4] | log2 fold change (entinostat) | log2 fold change (vorinostat) | log2 fold change (citarinostat) | log2 fold change (silmitasertib) | log2 fold change [5] | log2 fold change [6] |
| --- | --- | --- | --- | --- | --- | --- | --- | --- | --- | --- |
| COX7B (UniProt P24311) | 0.094 | -0.001 | -0.028 | 0.02 | -0.054 | 0.012 | -0.013 | 0.039 | 0.036 | -0.026 |
| CDK6 (UniProt Q00534) | -0.004 | -0.082 | -0.017 | -0.003 | 0.009 | 0.005 | -0.006 | 0.131 | 0.146 | 0.017 |
| CHEK1 (UniProt O14757) | 0.338 (active) | -0.225 | -0.209 | -0.032 | 0.02 | 0.037 | 0.094 | -0.011 | -0.064 | -0.276 (active) |
| CCAR1 (UniProt Q8IX12) | 0 | -0.068 | -0.198 | -0.035 | 0.021 | 0.067 | 0.018 | -0.049 | -0.043 | -0.016 |
| CDK8 (UniProt P49336) | -0.038 | 0.011 | 0.036 | 0.014 | -0.152 | 0.038 | -0.002 | 0.175 | 0.036 | -0.019 |
| CDK17 isoform 2 (UniProt Q00537) | -0.066 | -0.258 | -0.04 | -0.074 | 0.035 | -0.114 | -0.245 | 0.088 | 0.321 | -0.083 |
| CLASP2 isoform 3 (UniProt O75122) | 0.018 | -0.018 | -0.147 | -0.036 | 0.02 | 0.069 | 0.09 | -0.033 | -0.153 | -0.055 |
| CERT isoform 3 (UniProt Q9Y5P4) | -0.323 (active) | -0.103 | -0.101 | -0.045 | -0.008 | -0.025 | 0.065 | 0.034 | 0 | -0.418 (active) |
| CDK9 isoform 2 (UniProt P50750) | -0.05 | -0.038 | -0.057 | 0.22 | 0.005 | 0.102 | -0.002 | -0.015 | 0.152 | -0.084 |
| CAMSAP1 isoform 3 (UniProt Q5T5Y3) | 0.124 | -0.048 | -0.172 | -0.466 (active) | -0.29 | -0.078 | 0.045 | 0.064 | -0.028 | -0.013 |
| CDK5RAP3 isoform 4 (UniProt Q96JB5) | -0.025 | -0.029 | -0.092 | -0.097 | 0.056 | 0.04 | 0.065 | -0.004 | -0.04 | 0.019 |
| CLINT1 isoform 3 (UniProt Q14677) | 0.106 | -0.027 | 0.078 | 0.058 | -0.052 | -0.035 | -0.048 | 0.008 | 0.024 | 0.015 |
| CASTOR2 (UniProt A6NHX0) | 0.076 | 0.113 | -0.034 | 0.06 | -0.072 | 0.056 | 0.04 | -0.03 | -0.005 | 0.076 |
| CD53 (UniProt P19397) | -0.15 | 0.196 | 0.133 | 0.014 | -0.044 | -0.219 | 0.013 | -0.046 | -0.037 | -0.12 |
| CNN3 (UniProt Q15417) | -0.051 | -0.125 | -0.124 | -0.144 | 0.091 | 0.023 | 0.047 | 0.047 | -0.032 | -0.001 |
| CDK12 (UniProt Q9NYV4) | -0.002 | 0.005 | 0.06 | 0.01 | 0.005 | 0.089 | -0.051 | -0.081 | 0.179 | -0.242 |
| CCZ1 (UniProt P86791) | 0.036 | -0.072 | -0.33 (active) | -0.077 | 0.006 | 0.013 | -0.011 | 0.039 | -0.01 | -0.033 |
| CMTM3 (UniProt Q96MX0) | -0.056 | -0.033 | -0.08 | 0.072 | -0.03 | -0.087 | -0.118 | 0.009 | 0.096 | -0.189 |
| COPS4 (UniProt Q9BT78) | 0.015 | 0.009 | -0.032 | 0.036 | 0.01 | 0.027 | 0.031 | -0.035 | -0.01 | 0.027 |
| CHMP4B (UniProt Q9H444) | 0.255 (active) | -0.011 | -0.065 | -0.001 | 0.108 | 0.024 | -0.044 | -0.016 | 0.014 | 0.022 |
| CDAN1 (UniProt Q8IWY9) | -0.033 | -0.042 | -0.192 | -0.091 | 0.051 | 0.022 | -0.011 | 0.095 | 0.036 | -0.018 |
| CSTF2 (UniProt P33240) | 0.015 | -0.054 | 0.086 | -0.031 | -0.028 | -0.08 | -0.011 | 0.07 | -0.049 | -0.042 |
| CLUH, A0A494C0R8 | 0.031 | 0.031 | -0.003 | -0.062 | 0.09 | 0.195 | -0.026 | 0.046 | 0.118 | -0.08 |
| CALB1 (UniProt P05937) | -0.029 | -0.014 | -0.161 | -0.041 | 0.022 | -0.027 | 0.062 | 0.006 | 0.016 | -0.035 |
| CD81 (UniProt P60033) | -0.051 | 0.222 | 0.21 | 0.231 | -0.028 | -0.074 | 0.065 | 0.052 | 0.066 | -0.166 |
| CHST11 (UniProt Q9NPF2) | -0.045 | 0.068 | -0.181 | 0.139 | -0.027 | 0.001 | 0.276 | -0.044 | 0.013 | 0.054 |
| CPQ (UniProt Q9Y646) | 0.083 | -0.01 | -0.011 | 0.072 | 0.012 | -0.043 | 0.038 | -0.004 | 0.03 | 0.009 |
| CFAP36 isoform 2 (UniProt Q96G28) | 0.027 | -0.1 | -0.095 | -0.152 | 0.023 | -0.014 | -0.022 | 0.131 | -0.025 | 0.065 |
| COASY isoform 2 (UniProt Q13057) | 0 | 0.004 | -0.138 | -0.004 | 0.018 | 0.063 | 0.054 | 0.042 | -0.004 | -0.01 |
| CSK (UniProt P41240) | 0.318 (active) | -0.084 | -0.156 | -0.083 | 0.006 | 0.023 | 0.03 | 0.046 | -0.048 | -0.014 |
